Source: PubChem BioAssay (NCATS)
Where “and” joins values, the source holds several entries; their conditions need not be identical. Identical values can stand only once. Results filed as inconclusive are left out. A structure can be active in one record and inactive in another. Unmarked numbers belong to inactive results. Calls of active or inactive are those of the source. The call rests on the fitted dose curve; in most records, active means well fitted inhibition curve with a large enough effect; inconclusive means small, poorly fitted or top-dose-only effect; inactive means flat fitted curve, though single readings scatter.

Columns and labels:
HEK293 = test: Cytotoxic Profiling of Annotated Libraries Using Quantitative High-Throughput Screening (AID 1296008); conditions: Five cell lines viability, CellTiter-Glo ATP luminescence, 48-72 h; max response: active compounds read low
In short: (§1)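 Cytotoxicity was measured as CellTiter-Glo ATP luminescence, read after 10 min at room temperature. Compound treatment of the cells lasted 48 or 72 hr at 37 degrees Celsius in a qHTS format.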

HaCat [1] = test: as above; conditions: Five cell lines viability, CellTiter-Glo ATP luminescence, 48-72 h; max response: active compounds read low
In short: as §1

KB-3-1 = test: as above; conditions: Five cell lines viability, CellTiter-Glo ATP luminescence, 48-72 h; max response: active compounds read low
In short: as §1

NIH3T3 = test: as above; conditions: Five cell lines viability, CellTiter-Glo ATP luminescence, 48-72 h; max response: active compounds read low
In short: as §1

MCC-13 = test: qHTS assay to identify novel small-molecules to repurpose for Merkel cell carcinoma treatment (AID 1296009); conditions: MCC and control cell lines, CellTiter-Glo viability, 72 h; series mostly up to 46 µM
In short: (§2)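 Cell viability measured by CellTiter-Glo following 72 hr compound treatment at 37 degree celsius, with NPC and MIPE libraries tested in 8- and 11-point concentration series.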

MCC-26 = test: as above; conditions: MCC and control cell lines, CellTiter-Glo viability, 72 h; series mostly up to 46 µM
In short: as §2

MKL-1 = test: as above; conditions: MCC and control cell lines, CellTiter-Glo viability, 72 h; series mostly up to 46 µM
In short: as §2

HACAT [2] = test: as above; conditions: MCC and control cell lines, CellTiter-Glo viability, 72 h; series mostly up to 44.8 µM
In short: as §2
Further: nearly all actives have a fitted effect of over 60% in size.
On the % scale 0 is the no-effect control and ±100 the full control effect; potency means the concentration at half of the fitted maximal effect.

Structure (SMILES): C[C@@H]1COC(Nc2ccc3ncnc(Nc4ccc(OCc5nccs5)c(Cl)c4)c3c2)=N1
- Potency (HEK293): 8.33 µM (active) and 16.4 µM (active)
- Potency (HaCat [1]): 1.66 µM (active) and 1.3 µM (active)
- max response (KB-3-1): -27.7%
- max response (NIH3T3): -19.2%
- outcome (NIH3T3): inactive
- Potency (MCC-13): inactive
- Potency (MCC-26): inactive

Structure (SMILES): Cc1c(NC(=O)OC[C@@H]2COCCN2)cn2ncnc(Nc3ccc4c(cnn4Cc4cccc(F)c4)c3)c12
- Potency (HEK293): 14.8 µM (active) and 23.1 µM (active)
- Potency (HaCat [1]): 4.69 µM (active) and 2.91 µM (active)
- max response (KB-3-1): -29.5%
- Potency (NIH3T3): 20.9 µM (active)
- max response (NIH3T3): 3.43%
- Potency (MCC-13): inactive
- Potency (MCC-26): inactive
- Potency (MKL-1): inactive

Structure (SMILES): CN1CCN(c2ccc3nc(-c4c(N)c5c(F)cccc5[nH]c4=O)[nH]c3c2)CC1
- Potency (HEK293): 1.66 µM (active)
- Potency (KB-3-1): 16.6 µM (active)
- Potency (NIH3T3): 1.32 µM (active)
- Potency (MKL-1): 8.33 µM (active)

Structure (SMILES): O=C(O)c1ccc2cc(-c3ccc(O)c(C45CC6CC(CC(C6)C4)C5)c3)ccc2c1
- Potency (HEK293): 1.87 µM (active)
- max response (KB-3-1): 7.83%
- Potency (NIH3T3): 1.66 µM (active)
- Potency (MCC-13): 2.64 µM (active)
- Potency (MKL-1): 2.35 µM (active)

Structure (SMILES): COc1cc(OC2CCN(C)CC2)ccc1Nc1ncc2c(n1)n(C1CCCC1)c(=O)n2C
- Potency (HEK293): 3.72 µM (active)
- Potency (HaCat [1]): 13.2 µM (active)
- Potency (KB-3-1): 4.18 µM (active)
- Potency (NIH3T3): 18.7 µM (active)
- Potency (MCC-26): inactive

Structure (SMILES): CC(C)c1ccccc1Cc1cc(C(=O)Nc2ccc(S(=O)(=O)c3ccccc3C(C)(C)C)cc2)c(O)c(O)c1O
- Potency (KB-3-1): 8.33 µM (active)
- Potency (MCC-26): inactive
- Potency (MKL-1): 26.4 µM (active)

Structure (SMILES): O=C(Nc1nc2cccc(-c3ccc(CN4CCS(=O)(=O)CC4)cc3)n2n1)C1CC1
- Potency (HEK293): 10.5 µM (active) and 10.3 µM (active)
- Potency (KB-3-1): 8.33 µM (active)
- max response (NIH3T3): -23.2%
- Potency (MCC-13): inactive

Structure (SMILES): COC(=O)Nc1nc2ccc(C(=O)c3ccc(F)cc3)cc2[nH]1
- Potency (HEK293): 590 nM (active) and 820 nM (active)
- outcome (HaCat [1]): inactive
- Potency (KB-3-1): 833 nM (active) and 1.46 µM (active)
- Potency (HACAT [2]): inactive

Structure (SMILES): c1nc2nc(Nc3ccc(N4CCOCC4)cc3)nc(NC3CCCCC3)c2[nH]1
- Potency (HEK293): 935 nM (active) and 252 nM (active)
- Potency (HaCat [1]): 2.64 µM (active) and 2 µM (active)
- Potency (KB-3-1): 4.18 µM (active)
- Potency (NIH3T3): 1.48 µM (active) and 2.24 µM (active)

Structure (SMILES): CC(=O)Nc1sc2c(c1-c1nc3ccccc3s1)CNC2
- Potency (HEK293): 11.8 µM (active)
- Potency (KB-3-1): 23.5 µM (active)
- Potency (MCC-13): inactive
- Potency (MCC-26): inactive

Structure (SMILES): C=CC(=O)Nc1cc2c(Nc3ccc(F)c(Cl)c3)ncnc2cc1C#CC(C)(C)N1CCN(C)CC1
- Potency (HaCat [1]): 2.09 µM (active)
- Potency (MCC-13): 11.8 µM (active)
- Potency (MKL-1): 6.62 µM (active)

Structure (SMILES): Cc1cc(Nc2cc(N3CCN(C)CC3)nc(Sc3ccc(NC(=O)C4CC4)cc3)n2)n[nH]1
- Potency (HEK293): 7.43 µM (active) and 7.31 µM (active)
- Potency (HaCat [1]): 6.62 µM (active)
- Potency (KB-3-1): 8.33 µM (active) and 8.2 µM (active)
- Potency (NIH3T3): 16.6 µM (active) and 20.6 µM (active)

Structure (SMILES): Cc1cc(Nc2cc(CN3CCOCC3)c3nc(C)c(Cc4ccc(Cl)cc4F)n3n2)n[nH]1
- Potency (HaCat [1]): 14.8 µM (active)
- max response (HaCat [1]): -23.1%
- Potency (KB-3-1): 4.18 µM (active) and 5.17 µM (active)
- Potency (NIH3T3): 13.2 µM (active) and 11.6 µM (active)

Structure (SMILES): COc1ccc(C(=O)CC2(O)C(=O)Nc3c(Cl)ccc(Cl)c32)cc1 (stereo not given)
- Potency (HEK293): 2.64 µM (active)
- Potency (HaCat [1]): 4.11 µM (active)
- Potency (KB-3-1): 3.72 µM (active) and 5.17 µM (active)
- Potency (NIH3T3): 9.35 µM (active) and 2.91 µM (active)

Structure (SMILES): C[C@]1(CO)CN(c2cc(C(=O)Nc3ccc4c(c3)-c3c(c(C(N)=O)nn3-c3ccc(F)cc3)CC4)c(Cl)cn2)C[C@@]1(C)CO
- Potency (HEK293): 4.69 µM (active) and 9.2 µM (active)
- Potency (HaCat [1]): 13.2 µM (active)
- max response (KB-3-1): -15.8%
- max response (NIH3T3): -26%

Structure (SMILES): CNC(=O)c1c(F)cccc1Nc1nc(Nc2cc3c(cc2OC)CCN3C(=O)CN(C)C)nc2[nH]ccc12
- Potency (HEK293): 4.18 µM (active) and 13 µM (active)
- Potency (HaCat [1]): 18.4 µM (active)
- outcome (HaCat [1]): inactive
- Potency (NIH3T3): 7.31 µM (active)
- Potency (HACAT [2]): inactive
- Potency (MCC-26): 23.5 µM (active)
- Potency (MKL-1): 18.7 µM (active)

Structure (SMILES): Cc1cc(Nc2cc(NC(=O)c3c(Cl)cccc3Cl)ccn2)nc(N)n1
- Potency (KB-3-1): 0.418 µM (active)
- Potency (NIH3T3): 3.72 µM (active)

Structure (SMILES): CCCCc1nc2cc(C=CC(=O)NO)ccc2n1CCN(CC)CC
- Potency (HaCat [1]): 4.69 µM (active)
- Potency (KB-3-1): 2.64 µM (active)
- Potency (NIH3T3): 4.18 µM (active)
- Potency (MCC-13): 7.43 µM (active)
- Potency (MCC-26): 8.33 µM (active)
- Potency (MKL-1): 3.32 µM (active)

Structure (SMILES): CC(C)(C)NC(=O)[C@H]1CN(Cc2cccnc2)CCN1C[C@@H](O)C[C@@H](Cc1ccccc1)C(=O)N[C@H]1c2ccccc2C[C@H]1O
- max response (KB-3-1): -44.5%
- Potency (MCC-13): inactive
- Potency (MKL-1): inactive

Structure (SMILES): CCN1CCN(Cc2ccc(-c3cc4c(N[C@H](C)c5ccccc5)ncnc4[nH]3)cc2)CC1
- Potency (HaCat [1]): 1.48 µM (active)
- max response (KB-3-1): -20%
- Potency (NIH3T3): 16.6 µM (active)
- Potency (MCC-13): 4.18 µM (active)
- Potency (MCC-26): 0.743 µM (active)

Structure (SMILES): CC(C)(O)CCc1ccc(OCc2cc(-c3cccc(OC(F)F)c3)c3ncccc3c2)cc1
- outcome (HaCat [1]): inactive
- max response (NIH3T3): 4.85%
- Potency (HACAT [2]): inactive
- Potency (MCC-13): inactive
- Potency (MKL-1): inactive
